# Test results from PubChem BioAssay AID652062 (Broad Institute, 2013).
# The campaign covered roughly 1,400 compounds. About 1,100 (79%) were called active.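 How the source made its calls: active means fitted half-maximal concentration of a falling signal no higher than twice the top valid dose in every test run; inconclusive means runs disagree, or flat partial inhibition, or poor fit; inactive means every run inactive: flat, wrong direction, or potency beyond limit.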 The set was probably picked from earlier hits. Not all results are given here. Potency and affinity values are given separately.
# Experiment: inhibitors of clade B AD8 Env fusion, dose response, cell-based, cherry-pick (AID 652062)
# Details: HeLa-AD8 Env / CEM-CCR5 cell fusion, luciferase; at 35 µM (top of the series) unless noted
row,SMILES,"activity change, negative = inhibition"
1,C[C@@H]1CN([C@@H](C)CO)C(=O)Cc2cc(NC(=O)c3ccncc3)ccc2O[C@H]1CN(C)Cc1ccc(Cl)c(Cl)c1,-39.7%
2,C[C@H]1CN([C@@H](C)CO)C(=O)Cc2cc(N(C)C)ccc2O[C@H]1CN(C)CC1CC1,11.8%
3,C[C@H](CO)N1C[C@H](C)[C@@H](CN(C)CC2CC2)Oc2ccc(NS(C)(=O)=O)cc2CC1=O,4.33%
4,Nc1ccc(S(=O)(=O)c2ccc(N3CCOCC3)c(N)c2)cc1,-17.7%
5,COc1ccccc1-c1ccc2c(c1)O[C@H](CN(C)S(=O)(=O)c1ccccc1)[C@H](C)CN([C@H](C)CO)S2(=O)=O,18.5%
6,Cc1ccc(S(=O)(=O)N(C)C[C@H]2Oc3cc(-c4cccc(F)c4)ccc3S(=O)(=O)N([C@H](C)CO)C[C@H]2C)cc1,-33.7%
7,COc1ccc2c3c([nH]c2c1)[C@H](CO)N(C(=O)Nc1cccc(F)c1)CC31CCN(S(=O)(=O)c2ccccc2)CC1,-57.4%
8,COc1ccc2c3c(n(C)c2c1)[C@@H](CO)N(C(=O)C1CCOCC1)CC31CCN(Cc2cccc(F)c2)CC1,-3.19%
9,COc1ccc2c3c([nH]c2c1)[C@@H](CO)N(C(=O)Nc1cccc(F)c1)CC31CCN(S(=O)(=O)c2ccccc2)CC1,-99.7%
10,COc1ccc2c3c(n(C)c2c1)[C@@H](CO)N(C(=O)Nc1ccc(F)cc1)CC31CCN(Cc2cccc(F)c2)CC1,-2.46%
11,CC1(C(=O)NCc2ccc3c(c2)OCO3)CCN1Cc1csc2ccccc12 (stereo not drawn),-11%
12,CCNC1CCC(Nc2ccnc3cc(Cl)ccc23)CC1 (stereo not drawn),-25.4%
13,CCCCCCc1nc2ccccc2c(=O)n1NC(=O)c1c(O)c2c(n(CC(C)C)c1=O)CCCC2,-7.39%
14,COc1ccc(-c2nn(C)c(=O)c3ccccc23)cc1NC(=O)COc1ccccc1,-10.9%
15,COc1ccc(OCC(=O)Nc2cc(-c3nn(C)c(=O)c4ccccc34)ccc2OC)cc1,-23.3%
16,CN(C)C(=O)C[C@@H]1C[C@@H]2c3cc(NS(=O)(=O)c4ccc(F)cc4)ccc3O[C@@H]2[C@@H](CO)O1,8.4%
17,CN(C)C(=O)C[C@H]1C[C@@H]2c3cc(NS(=O)(=O)c4ccc(F)cc4)ccc3O[C@@H]2[C@@H](CO)O1,-6.58%
18,CS(=O)(=O)Nc1ccc2c(c1)[C@@H]1C[C@@H](CC(=O)N3CCc4ccccc4C3)O[C@H](CO)[C@@H]1O2,41.9%
19,CS(=O)(=O)Nc1ccc2c(c1)[C@H]1C[C@@H](CC(=O)NCCN3CCCCC3)O[C@@H](CO)[C@H]1O2,21%

row,SMILES,"activity change, negative = inhibition"
1,CS(=O)(=O)Nc1ccc2c(c1)[C@H]1C[C@H](CC(=O)N3CCc4ccccc4C3)O[C@H](CO)[C@H]1O2,-8.56%
2,O=C(C[C@@H]1C[C@H]2c3cc(NC(=O)Nc4ccc(F)cc4)ccc3O[C@H]2[C@H](CO)O1)NCC1CC1,49.9%
3,CN1CCN(C(=O)C[C@H]2C[C@@H]3c4cc(NS(C)(=O)=O)ccc4O[C@@H]3[C@H](CO)O2)CC1,-46%
4,O=C(Nc1ccc(F)cc1)Nc1ccc2c(c1)[C@@H]1C[C@H](CC(=O)N3CCCCC3)O[C@@H](CO)[C@@H]1O2,-7.88%
5,O=C(C[C@H]1C[C@@H]2c3cc(NC(=O)Nc4ccc(F)cc4)ccc3O[C@@H]2[C@@H](CO)O1)NCC1CC1,-36.8%
6,COc1cccc(S(=O)(=O)Nc2ccc3c(c2)[C@H]2C[C@H](CC(=O)NCc4ccc(Cl)cc4)O[C@@H](CO)[C@H]2O3)c1,0.353%
7,O=C(Nc1ccc(F)cc1)Nc1ccc2c(c1)[C@@H]1C[C@H](CC(=O)N3CCCCC3)O[C@H](CO)[C@@H]1O2,-21.7%
8,CN(C)CC(=O)Nc1ccc2c(c1)[C@H]1C[C@H](CC(=O)NCc3cccc(F)c3)O[C@@H](CO)[C@H]1O2,-1.18%
9,COCCNC(=O)C[C@@H]1C[C@H]2c3cc(N(C)C)ccc3O[C@H]2[C@@H](CO)O1,-37%
10,O=C(C[C@H]1C[C@H]2c3cc(NS(=O)(=O)c4ccc(F)cc4)ccc3O[C@H]2[C@@H](CO)O1)NCc1ccccc1F,28%
11,O=C(C[C@@H]1C[C@@H]2c3cc(NC(=O)C4CCOCC4)ccc3O[C@@H]2[C@H](CO)O1)NCc1ccccc1F,23.2%
12,O=C(C[C@@H]1C[C@H]2c3cc(NC(=O)C4CCOCC4)ccc3O[C@H]2[C@H](CO)O1)NCc1ccccc1F,10.9%
13,O=C(C[C@H]1C[C@@H]2c3cc(NC(=O)C4CCOCC4)ccc3O[C@@H]2[C@@H](CO)O1)NCc1ccccc1F,-7.12%
14,Cc1ccc(S(=O)(=O)N(C)C[C@H]2Oc3cc(C4=CCCC4)ccc3S(=O)(=O)N([C@H](C)CO)C[C@H]2C)cc1,-41.2%
15,COc1ccc(S(=O)(=O)N(C)C[C@H]2Oc3cc(C4=CCCC4)ccc3S(=O)(=O)N([C@@H](C)CO)C[C@H]2C)cc1,5.51%
16,COc1cccc(/C=N/NC(=O)CC2C(=O)NN=C2C)c1O (stereo not drawn),-20%
17,COc1ccc(CCCC(=O)NCCc2ccccc2)c(C)c1,7.11%
18,CCCNC(=O)C[C@@H]1C[C@@H]2c3cc(NC(=O)Cc4ccncc4)ccc3O[C@@H]2[C@@H](CO)O1,-32.8% [at 30 µM]
19,CCCNC(=O)C[C@@H]1C[C@H]2c3cc(NC(=O)Cc4ccncc4)ccc3O[C@H]2[C@@H](CO)O1,10.9% [at 30 µM]
